Results: the supplement of paper PMC12645437, “Orthogonal IMiD-Degron Pairs Induce Selective Protein Degradation in Cells” (ACS Chemical Biology, 2025)
The full ranking holds about 8,300 sequences; the median of “log2 fold change of degron read counts, EGFP-low vs EGFP+ sorted cells (limma voom), compound-induced degradation” is about -1.1, and the highest 2% start at about 3.2. Shown is part of a subset that was picked to be rich in the highest values.

T1: CRBN, Q96SW2
T1 chain: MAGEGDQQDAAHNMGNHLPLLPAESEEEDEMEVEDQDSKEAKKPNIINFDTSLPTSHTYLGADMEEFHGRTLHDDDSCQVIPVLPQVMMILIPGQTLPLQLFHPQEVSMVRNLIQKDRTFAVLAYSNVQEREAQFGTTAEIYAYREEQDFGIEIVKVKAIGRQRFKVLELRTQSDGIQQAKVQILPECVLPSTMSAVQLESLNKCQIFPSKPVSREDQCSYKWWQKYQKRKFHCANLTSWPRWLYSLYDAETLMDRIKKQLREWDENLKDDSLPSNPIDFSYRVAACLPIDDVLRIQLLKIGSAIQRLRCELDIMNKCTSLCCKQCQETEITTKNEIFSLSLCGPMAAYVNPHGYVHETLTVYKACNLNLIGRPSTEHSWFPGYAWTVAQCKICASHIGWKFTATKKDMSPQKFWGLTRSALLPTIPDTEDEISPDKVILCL


Molecular target: T1, CRBN, Q96SW2
Assay: log2 fold change of degron read counts, EGFP-low vs EGFP+ sorted cells (limma voom), compound-induced degradation; higher = more compound-induced degradation of the degron-EGFP fusion; degrons are variants of IKZF1/3 zinc finger 2; compound dose not given here
Conditions: Jurkat, 18 h
Experimental: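 Pooled library of 8380 IKZF3 ZF2 degron mutants (positions 146-167 varied within the IKZF3 130-189 degron; only the varied core is printed, flanks not printed) fused to EGFP with IRES-mCherry, lentivirally expressed in Jurkat cells. mCherry+ cells were treated with one IMiD compound for 18 h (dose not stated) and FACS-sorted into EGFP-low and EGFP+ populations. Degron sequences were counted by NGS, and log2FC (EGFP-low vs EGFP+) was estimated by limma voom over 3 biological replicates.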

[1] = compound: compound 19 (5-tert-butyl-thalidomide)
[2] = compound: compound 22 (5-morpholino-thalidomide)
[3] = compound: compound 33 (diphenyl IMiD analogue)
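Further: pooled lentiviral library of zinc finger degron-EGFP fusions in mCherry-positive Jurkat cells, FACS-sorted after compound exposure, with degron abundance counted by next-generation sequencing.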

Row | Sequence | log2 fold change of degron read counts [1] | log2 fold change of degron read counts [2] | log2 fold change of degron read counts [3] | log2 fold change of degron read counts (compound: thalidomide)
1 | FHCNICGAQFTQKGNLLRHIKL [46F_47H_49N_50I_52G_53A_54Q_55F_67L_, Q9UKT9] | 0.655 | 1.29 | 1.05 | -0.181
2 | FYCEICGRCFTQKGNLLRHIKL [46F_47Y_49E_50I_52G_53R_54C_55F_67L_, Q9UKT9] | 0.939 | 0.533 | 1.13 | -0.963
3 | FKCEQCGAVFTQKGNLLRHIKL [46F_47K_49E_50Q_52G_53A_54V_55F_67L_, Q9UKT9] | -3.73 | -2.96 | -3.73 | -3.19
4 | FKCNQCGAVFTQKGNLLRHIKL [46F_47K_49N_50Q_52G_53A_54V_55F_67L_, Q9UKT9] | -2.58 | -2.71 | -3.07 | -2.52
5 | LCCNQCGFACTQKGNLLRHIKL [46L_47C_49N_50Q_52G_53F_54A_55C_67L_, Q9UKT9] | -1.66 | -2.13 | -1.86 | -1.41
6 | FICNQCGRGFTQKGNLLRHIKL [46F_47I_49N_50Q_52G_53R_54G_55F_67L_, Q9UKT9] | -3.02 | -3.8 | -3.62 | -2.96
7 | FVCNQCGRLFTQKGNLLRHIKL [46F_47V_49N_50Q_52G_53R_54L_55F_67L_, Q9UKT9] | -1.99 | -2.78 | -1.99 | -1.68
8 | FYCDVCGAAFTQKGNLLRHIKL [46F_47Y_49D_50V_52G_53A_54A_55F_67L_, Q9UKT9] | 2.59 | 2.94 | 1.59 | -1.42
9 | FWCDVCGAAFTQKGNLLRHIKL [46F_47W_49D_50V_52G_53A_54A_55F_67L_, Q9UKT9] | 2.61 | 3.37 | 1.17 | -0.68
10 | FVCDVCGAAFTQKGNLLRHIKL [46F_47V_49D_50V_52G_53A_54A_55F_67L_, Q9UKT9] | -0.53 | 1.92 | 0.755 | 1.42
11 | FRCPVCGAAFTQKGNLLRHIKL [46F_47R_49P_50V_52G_53A_54A_55F_67L_, Q9UKT9] | 2.21 | 2.41 | 2.44 | 2.31
12 | FLCPVCGAAFTQKGNLLRHIKL [46F_47L_49P_50V_52G_53A_54A_55F_67L_, Q9UKT9] | 0.86 | 0.132 | 1.81 | 1.42
13 | FACPVCGAAFTQKGNLLRHIKL [46F_47A_49P_50V_52G_53A_54A_55F_67L_, Q9UKT9] | 3.6 | 2.87 | 1.74 | 1.56
14 | FVCNQCGARFTQKGNLLRHIKL [46F_47V_49N_50Q_52G_53A_54R_55F_67L_, Q9UKT9] | -2.15 | -2.17 | -1.37 | -0.598
15 | FRCNQCGHEFTQKGNLLRHIKL [46F_47R_49N_50Q_52G_53H_54E_55F_67L_, Q9UKT9] | -3.26 | -3.83 | -3.1 | -2.88
16 | FDCPICGHIFTQKGNLLRHIKL [46F_47D_49P_50I_52G_53H_54I_55F_67L_, Q9UKT9] | -2.28 | -2.43 | -1.8 | -1.37
17 | LACPICGFWCTQKGNLLRHIKL [46L_47A_49P_50I_52G_53F_54W_55C_67L_, Q9UKT9] | 2.95 | 2.34 | 2.58 | 2.45

Row | Sequence | log2 fold change of degron read counts [1] | log2 fold change of degron read counts [2] | log2 fold change of degron read counts [3] | log2 fold change of degron read counts (compound: thalidomide)
18 | FICEQCGAIFTQKGNLLRHIKL [46F_47I_49E_50Q_52G_53A_54I_55F_67L_, Q9UKT9] | -2.04 | -1.4 | -0.144 | -0.929
19 | FMCEICGRLFTQKGNLLRHIKL [46F_47M_49E_50I_52G_53R_54L_55F_67L_, Q9UKT9] | -2.26 | -3.02 | -1.18 | -0.917
20 | FNCPICGHCFTQKGNLLRHIKL [46F_47N_49P_50I_52G_53H_54C_55F_67L_, Q9UKT9] | -2.1 | -3.11 | -1.84 | -2.15
21 | FNCDICGAWFTQKGNLLRHIKL [46F_47N_49D_50I_52G_53A_54W_55F_67L_, Q9UKT9] | -1.24 | -2.06 | -2.22 | -2.05
22 | FFCPVCGASFTQKGNLLRHIKL [46F_47F_49P_50V_52G_53A_54S_55F_67L_, Q9UKT9] | 3.04 | 3.18 | 2.27 | 1.42
23 | FSCPVCGASFTQKGNLLRHIKL [46F_47S_49P_50V_52G_53A_54S_55F_67L_, Q9UKT9] | 3.33 | 2.24 | 2.42 | 1.71
24 | FACPVCGASFTQKGNLLRHIKL [46F_47A_49P_50V_52G_53A_54S_55F_67L_, Q9UKT9] | 3.54 | 2.15 | 1.39 | 1.39
25 | FKCPVCGASFTQKGNLLRHIKL [46F_47K_49P_50V_52G_53A_54S_55F_67L_, Q9UKT9] | 1.07 | -1.4 | -1.51 | 0.152
26 | FNCPVCGASFTQKGNLLRHIKL [46F_47N_49P_50V_52G_53A_54S_55F_67L_, Q9UKT9] | 2.78 | 1.17 | 1.06 | 0.433
27 | FECPVCGASFTQKGNLLRHIKL [46F_47E_49P_50V_52G_53A_54S_55F_67L_, Q9UKT9] | 1.95 | -0.732 | 2.2 | 2.9
28 | FVCPVCGASFTQKGNLLRHIKL [46F_47V_49P_50V_52G_53A_54S_55F_67L_, Q9UKT9] | 0.217 | 2.83 | 2.01 | 2.79
29 | FMCPVCGASFTQKGNLLRHIKL [46F_47M_49P_50V_52G_53A_54S_55F_67L_, Q9UKT9] | 1.06 | 2.04 | 2.75 | 2.02
30 | FTCPVCGASFTQKGNLLRHIKL [46F_47T_49P_50V_52G_53A_54S_55F_67L_, Q9UKT9] | 1.45 | 2.72 | 2.67 | 2.79
31 | FGCPVCGASFTQKGNLLRHIKL [46F_47G_49P_50V_52G_53A_54S_55F_67L_, Q9UKT9] | 3.39 | 2.36 | 2.57 | 1.08
32 | FQCPVCGASFTQKGNLLRHIKL [46F_47Q_49P_50V_52G_53A_54S_55F_67L_, Q9UKT9] | 2.35 | 2.72 | 2.38 | 3.6
33 | FDCPVCGASFTQKGNLLRHIKL [46F_47D_49P_50V_52G_53A_54S_55F_67L_, Q9UKT9] | 2.73 | 0.654 | 1.35 | 1.92
